The supplement of paper PMC13380429

Test system: Vero E6 infected with SARS-CoV-2
Assay: inhibition of SARS-CoV-2 cytopathic effect; higher = more antiviral protection, active = above 15
Conditions: 48 h

Measured: inhibition of SARS-CoV-2 cytopathic effect

CC[C@H]1OC(=O)[C@H](C)[C@@H](O[C@H]2C[C@@](C)(OC)[C@@H](O)[C@H](C)O2)[C@H](C)[C@@H](O[C@@H]2O[C@H](C)C[C@H](N(C)C)[C@H]2O)[C@](C)(O)C[C@@H](C)CN(C)[C@H](C)[C@@H](O)[C@]1(C)O [azithromycin]
inactive: 1 nM 0.31% | 8.33 nM 1.86% | 100 nM 2% | 833.33 nM 0.56% | 10000 nM 0.92%

CC(C)(C)c1ccc(-c2nc3c(N4CCN(Cc5ccc6nccnc6c5)CC4)cccc3[nH]2)cc1
inactive: 1 nM 1.45% | 8.33 nM 1.91% | 100 nM 1.44% | 833.33 nM -0.5% | 10000 nM 4.93%

O=C1OC2(c3ccc(O)cc3Oc3cc(O)ccc32)c2ccccc21 [fluorescein]
inactive: 1 nM -8.63% | 8.33 nM -9.87% | 100 nM -11.5% | 833.33 nM -5.06% | 10000 nM -7.22%

Cc1cccc(-c2n[nH]cc2-c2ccc3ncccc3n2)n1 [repsox]
inactive: 1 nM -0.69% | 8.33 nM 2.3% | 100 nM -2.26% | 833.33 nM -4.59% | 10000 nM -4.62%

O=C(O)CCCC[C@@H]1CCSS1 [thioctic-acid]
inactive: 1 nM 0.04% | 8.33 nM -0.43% | 100 nM -1.56% | 833.33 nM 1.13% | 10000 nM -3.32%

O=C1c2cc(Cl)ccc2OC2CCON12 (stereo not given) [seclazone]
inactive: 1 nM -0.24% | 8.33 nM 1.68% | 100 nM 1.79% | 833.33 nM 0.75% | 10000 nM 1.99%

CN(CCOc1ccc(-c2ccc3c(c2)OCO3)cc1C(C)(C)C)CC(=O)O
inactive: 1 nM 1.26% | 8.33 nM -3.67% | 100 nM -6.89% | 833.33 nM -0.1% | 10000 nM -1.31%

CCOC(=O)c1c(CSc2ccccc2)n(C)c2cc(Br)c(O)c(CN(C)C)c12 [arbidol]
inactive: 1 nM -1.24% | 8.33 nM 3.62% | 100 nM 2.92% | 833.33 nM 4.8% | 10000 nM 3.91%

COc1cc([C@@H]2c3cc4c(cc3[C@@H](O[C@@H]3O[C@@H]5CO[C@@H](C)O[C@H]5[C@H](O)[C@H]3O)[C@H]3COC(=O)[C@H]23)OCO4)cc(OC)c1OP(=O)(O)O [etoposide-phosphate]
inactive: 1 nM -3.4% | 8.33 nM -1.24% | 100 nM -0.75% | 833.33 nM -0.98% | 10000 nM 1.67%

C[C@]12CCC(=O)C=C1[C@@H]1C[C@@H]1[C@H]1[C@@H]3[C@@H]4C[C@@H]4[C@@]4(CCC(=O)O4)[C@@]3(C)CC[C@@H]12 [drospirenone]
inactive: 1 nM -10.6% | 8.33 nM -1.07% | 100 nM -3.16% | 833.33 nM 0.94% | 10000 nM 5.09%

CC(C)n1cnc2c(C(=O)N[C@H]3CN4CCC3CC4)cc(Cl)cc21
inactive: 1 nM -1.27% | 8.33 nM -1.37% | 100 nM -1.13% | 833.33 nM 1.32% | 10000 nM -4.61%

COc1ccc(C(=O)c2ccccc2O)c(O)c1 [dioxybenzone]
inactive: 1 nM 1.95% | 8.33 nM -0.38% | 100 nM -1.57% | 833.33 nM -0.76% | 10000 nM 2.94%

O=C1OC(c2ccc(O)cc2)(c2ccc(O)cc2)c2ccccc21 [phenolphthalein]
inactive: 1 nM -1.78% | 8.33 nM 2.66% | 100 nM -1.09% | 833.33 nM -0.27% | 10000 nM 0.56%

Cc1[nH]c(/C=C2\C(=O)Nc3ccc(S(=O)(=O)Cc4c(Cl)cccc4Cl)cc32)c(C)c1C(=O)N1CCC[C@@H]1CN1CCCC1
inactive: 1 nM -0.63% | 8.33 nM -2.66% | 100 nM -1.94% | 833.33 nM 1.33%
active: 10000 nM 50.2%

COc1cc(NC(=O)c2ccccn2)ccc1Cl
inactive: 1 nM -0.99% | 8.33 nM -1.87% | 100 nM 1.63% | 833.33 nM 2.18% | 10000 nM 1.18%

C/C=C(/C(=C/C)c1ccc(O)cc1)c1ccc(O)cc1 [dienestrol]
inactive: 1 nM 2% | 8.33 nM -0.9% | 100 nM -0.85% | 833.33 nM 0.84% | 10000 nM 1.6%

COc1cccc(/C=N/N=C/c2cccc(OC)c2)c1
inactive: 1 nM -0.08% | 8.33 nM 2.48% | 100 nM -2.17% | 833.33 nM -0.34% | 10000 nM 0.47%

CC(=O)/N=c1/[nH]c(C)c(-c2ccc(Cl)c(S(=O)(=O)NCCO)c2)s1
inactive: 1 nM 0.03% | 8.33 nM -0.02% | 100 nM 1.03% | 833.33 nM 1.81% | 10000 nM 2.47%

COc1nc(C)cnc1NS(=O)(=O)c1cccnc1-c1ccc(-c2nnco2)cc1 [zibotentan]
inactive: 1 nM -2.02% | 8.33 nM -0.17% | 100 nM -0.98% | 833.33 nM -3.56% | 10000 nM -1.47%
